High-throughput results (PubChem)
An excerpt weighted towards active compounds, which were near 4.3% of everything screened.
Anthrax LF prot: inhibitors of Bacillus anthracis lethal factor protease. inhibition, % at 10 µM. multiplex microsphere protease cleavage assay, LF. actives 0.12% (n = 360,000). AID 588501. P15917; note: plate controls were buffer without enzyme for full effect and enzyme alone for no effect
Target sequence (P15917 whole entry, looked up): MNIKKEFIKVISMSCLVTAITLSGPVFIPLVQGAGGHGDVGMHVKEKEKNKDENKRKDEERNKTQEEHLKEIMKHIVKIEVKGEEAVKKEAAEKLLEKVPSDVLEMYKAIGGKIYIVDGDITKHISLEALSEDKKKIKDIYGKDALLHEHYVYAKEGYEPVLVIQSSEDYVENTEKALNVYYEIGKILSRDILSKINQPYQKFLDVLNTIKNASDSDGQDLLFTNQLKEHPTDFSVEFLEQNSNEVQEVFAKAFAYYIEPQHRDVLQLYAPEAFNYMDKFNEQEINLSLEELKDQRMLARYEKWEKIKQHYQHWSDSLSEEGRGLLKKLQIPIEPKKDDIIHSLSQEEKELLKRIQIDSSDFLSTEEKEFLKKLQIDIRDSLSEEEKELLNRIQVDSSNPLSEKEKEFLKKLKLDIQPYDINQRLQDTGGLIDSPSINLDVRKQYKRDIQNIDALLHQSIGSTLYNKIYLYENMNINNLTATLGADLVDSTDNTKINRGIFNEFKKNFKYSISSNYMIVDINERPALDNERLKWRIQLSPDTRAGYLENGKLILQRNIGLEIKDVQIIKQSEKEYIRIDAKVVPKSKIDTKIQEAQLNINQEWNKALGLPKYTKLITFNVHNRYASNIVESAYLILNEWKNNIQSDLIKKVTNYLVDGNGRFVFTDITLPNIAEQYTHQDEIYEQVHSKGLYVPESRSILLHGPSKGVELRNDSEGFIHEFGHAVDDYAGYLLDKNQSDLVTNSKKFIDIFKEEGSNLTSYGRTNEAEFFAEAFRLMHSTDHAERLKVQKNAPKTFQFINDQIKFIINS
MazF activator: increases E. coli MazEF RNase cleavage of RNA; FAM/BHQ RNA-DNA oligo cleavage fluorescence, 5 h; AID 504720; actives 0.32% (n = 350,000); activation, % at 20 µM; P0AE70; in the data active = activation above about 50%
BoNT F protease: blocks Botulinum neurotoxin F light chain protease | Multiplex microsphere protease cleavage assay, flow cytometry | inhibition, % at 10 µM | actives 0.22% (n = 360,000); in the data active = inhibition above about 35%, passing the limit was not always enough; inconclusive = no clear call, values can overlap the other calls; note: plate controls were buffer without enzyme for full effect and enzyme alone for no effect
Autofluor counter: compound fluorescence in toxin protease inhibitor counterscreen | compound autofluorescence counterscreen, microsphere flow cytometry; hits give high values | fluorescence intensity (concentration not given with the values) | actives 3.1% (n = 360,000) | AID 624483; in the data active = fluorescence intensity above about 16000; inconclusive = no clear call, values can overlap the other calls
BoNT-A LC inh2: inhibitors of Botulinum neurotoxin A light chain protease | actives 0.17% (n = 360,000) | inhibition, % at 10 µM | multiplex microsphere protease substrate cleavage, flow cytometry | AID 588499; note: plate controls were buffer without enzyme for full effect and enzyme alone for no effect
PfHsp40 yeast: restores yeast growth despite PfHsp40 toxicity | actives 0.68% (n = 340,000) | AID 504582 | growth rescue, % at 12.5 µM | S. cerevisiae expressing PfHsp40, growth rescue, ATP luminescence; in the data active = growth rescue above about 28%, passing the limit was not always enough; inconclusive = no clear call, values can overlap the other calls;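 note: yeast W303a lacking pdr1 and pdr3 grown in galactose medium; growth measured after three days at 30 °C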
Starred values were filed as active, the others as inactive; ? = inconclusive; . = no result shown. Cut-off read from the data, not from the text of the source, unless noted: active = inhibition above about 30%; inconclusive = no clear call, values can overlap the other calls; inactive = below that.

SMILES	Anthrax LF prot	MazF activator	BoNT F protease	Autofluor counter	BoNT-A LC inh2	PfHsp40 yeast
Cc1cc(C)cc(Nc2nc(-c3ccc(S(=O)(=O)N4CCCC4)cc3)cs2)c1	-1.7	4.6	-16.1	1864	-1.5	0.2
COc1ccccc1N1CCN(Cc2ccccc2F)CC1	6.8	-3.4	-6.0	5507	-0.5	-0.1
O=C(Nc1ccc2c(c1)OCO2)c1noc2c1CCCC2	1.4	11.4	8.3	4531	2.3	-0.5
O=C(CCOc1ccccc1)Nc1ccnn1C1CCN(Cc2ccccc2)CC1	1.4	-0.1	12.4	5416	2.7	0.1
Cn1c(Cc2ccccc2)nnc1SCC(=O)c1ccc(Br)s1	-3.2	0.8	-4.4	23767*	-2.1	0.9
COC(=O)Nc1ccc(S(=O)(=O)N2CCCc3ccccc32)cc1	-1.4	-4.7	-2.1	16570*	-1.4	1.6
CC1CN(C2CCN(S(=O)(=O)c3ccccc3)CC2)CC(C)O1 (stereo unspecified)	4.1	-8.5	0.5	7570	4.4	-0.9
CCOC(=O)CSc1nc2c(sc(=S)n2Cc2ccco2)c(=O)n1-c1ccc(F)cc1	-5.0	-2.7	-4.9	16594*	?	2.4
COc1cccc(N2CCN(C(=O)c3ccc(-c4ccccc4)cc3)CC2)c1	-1.1	-6.8	-6.3	6120	-0.7	7.3
COC(=O)c1cccc(COC(=O)CNC(=O)c2ccco2)c1	-1.3	8.3	0.0	20436*	-2.6	1.5
O=C(Nc1ccccn1)c1cc2ccccc2cc1O	0.0	4.5	4.6	4970	1.8	-1.2
COCCCNC(=O)Cn1nc(-c2cccc(OC)c2)ccc1=O	0.2	4.7	?	3520	-5.1	-0.4
CCn1c(=O)n(CCc2ccccc2)c(=O)c2c3c(sc21)CCCC3	-2.3	1.0	2.1	22638*	1.6	-0.4
O=C(NOC(=O)c1ccccc1)c1ccccc1	.	7.9	.	.	.	238.5*
CCOc1ccccc1NC(=O)CCS(=O)(=O)c1ccc(Br)cc1	11.6	5.1	?	3956	0.4	?
O=C(COC(=O)c1cnc(Cl)c(Cl)c1)NCCC1=CCCCC1	-0.9	-0.3	-1.8	4065	-0.5	30.4*
N#Cc1nc(COc2ccc(Br)cc2)oc1NCCN1CCOCC1	0.2	-9.8	-2.5	23449*	-2.1	-1.4
N#Cc1ccc(C(=O)N(Cc2ccco2)c2c(N)n(Cc3ccccc3)c(=O)[nH]c2=O)cc1	-4.2	5.4	-2.0	3879	0.7	-1.3
COc1ccc(C(=O)CN(C(=O)c2ccc(Cl)cc2)N2C(=O)C3CCCCC3C2=O)cc1 (stereo unspecified)	-21.4	6.9	38.0*	11113	?	-0.2
CCN(CC)c1nc(N)nc(NS(=O)(=O)c2ccc(Cl)cc2)n1	2.1	1.2	6.4	19449*	?	0.0
COc1cccc(-c2nc(CS(=O)(=O)CC(=O)N3CCOCC3)c(C)o2)c1	.	-12.8	.	.	.	-1.3
CCN(CC(=O)Nc1c(F)cccc1F)C(=O)c1ccc2ncsc2c1	-42.5	6.9	-310.8	49356*	-181.0	0.2
CN(C)/C=N/c1ncc(C(=O)c2ccc(Cl)cc2Cl)s1	-1.7	0.8	-3.4	4572	-0.8	-0.3
COc1ccc(C(=O)Nc2c(N)nc(SCC(=O)NCC3CCCO3)[nH]c2=O)cc1 (stereo unspecified)	-1.3	7.1	-9.5	6102	1.1	0.1
Cc1ccc(/C(N)=N/OC(=O)CCC2CCCC2)cc1	-9.9	-0.1	-6.8	3714	-0.8	0.6
Cc1c(C(=O)Nc2ccc3c(c2)OCO3)sc2nc(-c3ccccc3)cn12	-5.1	65.7*	-20.5	9656	-2.1	0.3
CCOC(=O)c1nc(C)n(-c2cc(Cl)cc(Cl)c2)n1	-9.5	-1.9	6.0	17779*	6.4	-0.4
COC(=O)c1ccc(C2C(C(=O)c3ccco3)=C(O)C(=O)N2CC2CCCO2)cc1 (stereo unspecified)	-6.2	-1.0	14.3	3747	-4.8	-0.2
Cc1cc(C)cc(NC2=NC3(CCCCC3)N=C(N)N2)c1	2.6	8.7	-6.3	4613	2.4	-0.8
O=C(CSc1ncccn1)NCc1ccccc1	7.8	7.6	-1.5	10053	-1.7	-1.1
